According to publication PMC4081100, “A DNA-binding-site landscape and regulatory network analysis for NAC transcription factors in Arabidopsis thaliana”:

Legend:
Experiment in all cases: universal protein binding microarray (PBM); transcription factors of Arabidopsis thaliana; high values mean tight binding
Settings in all cases: protein: recombinant; tags: GST; chain copies: 2; dsDNA, one strand shown
[1] = molecular target: T1, GST-ANAC092(1-176) (Arabidopsis thaliana, UniProt Q9FKA0 1-176)
T1 sequence: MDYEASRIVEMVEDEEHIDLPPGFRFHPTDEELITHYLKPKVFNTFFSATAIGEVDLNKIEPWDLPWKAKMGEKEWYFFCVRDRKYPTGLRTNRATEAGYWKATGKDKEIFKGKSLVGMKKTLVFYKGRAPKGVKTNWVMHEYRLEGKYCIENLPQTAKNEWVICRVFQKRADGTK
How it was run: (§1)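 Protein amounts were determined by A280 or anti-GST western blot after glutathione–Sepharose 4B purification of GST-tagged proteins induced in cells, with zinc acetate included for zinc-finger proteins. Duplicate runs at 200 to 500 nM final were done on custom all-10-mer Agilent 4 × 180K arrays made double-stranded by primer extension. The normalised enrichment score (E-score) over gapped and ungapped 8-mers is the measure of binding.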

[2] = molecular target: GST-NTL6(1-168) (Arabidopsis thaliana, UniProt Q9SCK6 1-168)
Sequence of GST-NTL6(1-168) (Q9SCK6 1-168): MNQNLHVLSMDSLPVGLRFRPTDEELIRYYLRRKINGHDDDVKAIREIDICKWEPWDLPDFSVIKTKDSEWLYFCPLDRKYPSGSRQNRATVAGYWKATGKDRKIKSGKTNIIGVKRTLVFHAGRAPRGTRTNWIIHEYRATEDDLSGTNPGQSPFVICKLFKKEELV
How it was run: as §1

[3] = molecular target: T2, GST-ANAC019 NAC domain (Arabidopsis thaliana, UniProt Q9C932 14-162)
T2 sequence: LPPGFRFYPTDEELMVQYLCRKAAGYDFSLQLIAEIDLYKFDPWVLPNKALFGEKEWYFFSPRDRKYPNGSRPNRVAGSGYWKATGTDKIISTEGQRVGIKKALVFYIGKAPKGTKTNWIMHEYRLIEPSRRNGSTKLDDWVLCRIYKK
How it was run: as §1

[4] = molecular target: T3, GST-ANAC055(1-171) (Arabidopsis thaliana, UniProt Q9LDY8 1-171)
T3 sequence: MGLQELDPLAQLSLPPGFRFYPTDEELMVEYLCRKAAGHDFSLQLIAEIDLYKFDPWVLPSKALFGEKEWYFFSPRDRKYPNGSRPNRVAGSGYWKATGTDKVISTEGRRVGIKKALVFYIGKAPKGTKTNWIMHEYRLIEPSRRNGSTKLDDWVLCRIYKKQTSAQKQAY
How it was run: as §1

[5] = molecular target: T4, GST-ATAF1 NAC domain (Arabidopsis thaliana, UniProt Q39013 7-158)
T4 sequence: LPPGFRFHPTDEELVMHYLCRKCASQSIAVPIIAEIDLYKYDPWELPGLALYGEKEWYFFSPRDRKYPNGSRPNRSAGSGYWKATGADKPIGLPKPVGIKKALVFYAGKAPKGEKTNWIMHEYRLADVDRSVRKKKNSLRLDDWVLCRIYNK
How it was run: as §1

[6] = molecular target: T5, GST-ANAC092(1-285) full length (Arabidopsis thaliana, UniProt Q9FKA0 1-285)
T5 sequence: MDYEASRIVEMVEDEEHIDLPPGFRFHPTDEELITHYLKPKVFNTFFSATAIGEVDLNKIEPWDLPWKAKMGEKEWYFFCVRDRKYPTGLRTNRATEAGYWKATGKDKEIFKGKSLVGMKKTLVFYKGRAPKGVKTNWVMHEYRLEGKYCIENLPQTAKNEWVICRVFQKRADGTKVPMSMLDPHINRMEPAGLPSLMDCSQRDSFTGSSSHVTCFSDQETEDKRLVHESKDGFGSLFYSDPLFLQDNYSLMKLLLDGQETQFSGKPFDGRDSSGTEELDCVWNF
How it was run: as §1

[7] = molecular target: T6, GST-NAP(1-166) (Arabidopsis thaliana, UniProt O49255 1-166)
T6 sequence: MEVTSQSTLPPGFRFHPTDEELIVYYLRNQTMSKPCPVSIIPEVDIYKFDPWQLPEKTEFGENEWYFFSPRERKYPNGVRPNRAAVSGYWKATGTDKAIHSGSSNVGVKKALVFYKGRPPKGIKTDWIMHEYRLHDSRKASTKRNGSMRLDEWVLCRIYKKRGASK
How it was run: as §1

[8] = molecular target: T7, GST-NST2(1-184) (Arabidopsis thaliana, UniProt Q9M274 1-184)
T7 sequence: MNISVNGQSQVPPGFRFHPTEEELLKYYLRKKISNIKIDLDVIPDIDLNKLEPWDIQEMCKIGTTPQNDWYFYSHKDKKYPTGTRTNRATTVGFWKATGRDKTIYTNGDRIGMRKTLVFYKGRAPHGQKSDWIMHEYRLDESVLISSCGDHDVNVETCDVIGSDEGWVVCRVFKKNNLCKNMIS
How it was run: as §1

[9] = molecular target: T8, GST-NTL8 NAC domain (Arabidopsis thaliana, UniProt Q9XIN7 14-156)
T8 sequence: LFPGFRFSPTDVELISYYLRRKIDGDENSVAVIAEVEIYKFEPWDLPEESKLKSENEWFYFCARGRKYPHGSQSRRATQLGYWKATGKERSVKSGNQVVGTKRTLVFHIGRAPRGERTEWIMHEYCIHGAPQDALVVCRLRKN
How it was run: as §1

[10] = molecular target: T9, GST-SND1(1-203) (Arabidopsis thaliana, UniProt Q9LPI7 1-203)
T9 sequence: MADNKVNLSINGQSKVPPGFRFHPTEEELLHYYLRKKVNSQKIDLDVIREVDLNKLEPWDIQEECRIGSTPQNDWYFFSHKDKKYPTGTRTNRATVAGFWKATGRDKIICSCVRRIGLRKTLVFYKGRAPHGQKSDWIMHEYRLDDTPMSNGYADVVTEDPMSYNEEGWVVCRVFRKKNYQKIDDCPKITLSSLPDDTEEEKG
How it was run: as §1

[11] = molecular target: T10, GST-VND3 NAC domain (Arabidopsis thaliana, UniProt Q9FH59 12-162)
T10 sequence: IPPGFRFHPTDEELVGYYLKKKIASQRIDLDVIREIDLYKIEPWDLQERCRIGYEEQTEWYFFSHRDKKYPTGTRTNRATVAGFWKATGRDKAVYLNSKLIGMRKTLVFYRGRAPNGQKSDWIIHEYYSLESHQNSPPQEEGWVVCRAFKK
How it was run: as §1

[12] = molecular target: T11, GST-VND7 NAC domain (Arabidopsis thaliana, UniProt Q9C8W9 9-158)
T11 sequence: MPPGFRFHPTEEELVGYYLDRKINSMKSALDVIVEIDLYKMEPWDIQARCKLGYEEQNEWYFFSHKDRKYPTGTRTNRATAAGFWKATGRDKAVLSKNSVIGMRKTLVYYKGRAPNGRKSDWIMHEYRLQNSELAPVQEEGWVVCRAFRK
How it was run: as §1

Sequence | binding signal [1] [E-score] | binding signal [2] [E-score] | binding signal [3] [E-score] | binding signal [4] [E-score] | binding signal [5] [E-score] | binding signal [6] [E-score] | binding signal [7] [E-score] | binding signal [8] [E-score] | binding signal [9] [E-score] | binding signal [10] [E-score] | binding signal [11] [E-score] | binding signal [12] [E-score]
GAAGGAAC | 0.189 | 0.445 | 0.172 | 0.172 | 0.0557 | 0.204 | 0.148 | 0.249 | 0.45 | 0.337 | 0.114 | 0.181
GGAGGTAA | 0.079 | 0.202 | 0.0898 | 0.0701 | 0.137 | 0.122 | 0.146 | 0.106 | 0.435 | 0.19 | 0.139 | 0.0814
GTTAAGCA | 0.131 | 0.408 | 0.0907 | 0.0654 | 0.119 | 0.153 |  | 0.209 |  | 0.223 | 0.143 | 0.0676
CGAAGTAA | 0.199 | 0.448 | 0.128 | 0.143 | 0.23 | 0.279 |  | 0.223 | 0.416 | 0.303 | 0.138 | 0.19
TACGTAAA | 0.427 | 0.095 | 0.43 | 0.384 | 0.377 | 0.444 | 0.399 | 0.261 | 0.172 | 0.43 | 0.421 | 0.43
AAGGGTAA | 0.117 | 0.194 | 0.127 | 0.0999 | 0.0524 | 0.134 | 0.117 | 0.126 | 0.444 | 0.117 | 0.223 | 0.0677
ACAAGTAA | 0.41 | 0.25 | 0.125 | 0.236 | 0.238 | 0.439 |  | 0.288 |  | 0.257 | 0.249 | 0.0784
CAAGCAAG | 0.369 | 0.235 | 0.163 | 0.0997 | 0.0612 | 0.419 |  | 0.265 | 0.111 | 0.395 | 0.0934 | 0.14
CACACGCA | 0.453 | 0.0743 | 0.389 | 0.321 | 0.248 | 0.47 | 0.375 | 0.229 | 0.141 | 0.327 | 0.375 | 0.353
TTACGAAA | 0.396 | 0.121 | 0.248 | 0.221 | 0.278 | 0.409 | 0.087 | 0.227 | 0.067 | 0.434 | 0.26 | 0.233
ATACGCAA | 0.485 | 0.0867 | 0.429 | 0.397 | 0.336 | 0.487 | 0.459 | 0.406 | 0.172 | 0.462 | 0.435 | 0.433
AAGGAAAT | 0.191 | 0.384 | 0.147 | 0.0899 | 0.122 | 0.163 | 0.06 | 0.15 | 0.466 | 0.258 | 0.144 | 0.0723
CTAGGAAA | 0.146 | 0.188 | 0.18 | 0.214 | 0.167 | 0.0932 |  | 0.187 | 0.425 | 0.145 | 0.219 | 0.13
ACGCAAAT | 0.418 | 0.0591 | 0.268 | 0.232 | 0.262 | 0.42 | 0.235 | 0.265 | 0.0579 | 0.325 | 0.325 | 0.281
